Experimental data taken from PubChem BioAssay (EPA / NIEHS).
Values joined by “and” are separate entries in the source; they are usually repeats but may differ in a detail not shown here. Equal values may be shown once. Inconclusive results are not listed. Some compounds were tested as several samples or in several runs, with calls that do not always agree. Active and inactive are the calls of the source. The calls were made as follows: active = hit-call score of the fitted dose curve at least 0.9, where 1 is the maximum; inconclusive = response in the unintended direction; inactive = score below 0.9.

Legend:
[1] = biological target: Cellular tumor antigen p53 (Homo sapiens) (UniProt P04637); assay: TOX21_p53_BLA_p2_ratio: Tox21 HCT-116 p53 Agonism Beta-lactamase Assay, Ratio, Phase 2 (AID 2283592)
Chain of Cellular tumor antigen p53 (Homo sapiens) (P04637 whole entry, looked up): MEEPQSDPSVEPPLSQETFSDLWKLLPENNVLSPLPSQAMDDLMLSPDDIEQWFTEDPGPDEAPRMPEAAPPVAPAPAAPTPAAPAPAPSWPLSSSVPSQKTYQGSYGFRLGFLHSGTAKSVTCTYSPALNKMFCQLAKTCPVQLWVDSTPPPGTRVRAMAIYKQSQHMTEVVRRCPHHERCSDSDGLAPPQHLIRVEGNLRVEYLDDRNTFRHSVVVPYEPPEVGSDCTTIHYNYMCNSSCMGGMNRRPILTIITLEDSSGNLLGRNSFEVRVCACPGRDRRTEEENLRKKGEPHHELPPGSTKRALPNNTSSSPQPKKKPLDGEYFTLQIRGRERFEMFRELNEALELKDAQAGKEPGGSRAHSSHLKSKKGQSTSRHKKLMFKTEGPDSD
Method in brief: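 HCT-116 cells with p53-responsive beta-lactamase reporter, 4000 cells/well, preincubated 5 h, then compound in DMSO (217-fold dilution) for 16 h at 37C. CCF4-AM substrate 2 h at room temperature; 460/530 nm emission ratio fitted upward versus DMSO.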

[2] = TOX21_p53_BLA_p3_viability: Viability Assessment in the Tox21 HCT-116 p53 Agonism Beta-lactamase Assay, Phase 3 (AID 2283593);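 also: cells exposed to compound for 16 h before reading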
Method in brief: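 HCT116 cells, 4000/well, dosed 5 h after plating by pin transfer (217-fold dilution from DMSO stock) and incubated 16 h at 37C, 5% CO2. Viability read as ATP luminescence with CellTiter-Glo after 30 min at room temperature.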

[3] = biological target: Cellular tumor antigen p53 (Homo sapiens) (UniProt P04637); assay: TOX21_p53_BLA_p3_ratio: Tox21 HCT-116 p53 Agonism Beta-lactamase Assay, Ratio, Phase 3 (AID 2283596)
Method in brief: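 HCT116 p53-bla cells (4000/well) given compound in DMSO (217-fold dilution) after 5 h, incubated 16 h at 37C. CCF4-AM substrate 2 h at room temperature; 460/530 nm emission ratio, gain fitted against DMSO.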

[4] = biological target: Cellular tumor antigen p53 (Homo sapiens) (UniProt P04637); assay: TOX21_p53_BLA_p5_ratio: Tox21 HCT-116 p53 Agonism Beta-lactamase Assay, Ratio, Phase 5 (AID 2283599)
Method in brief: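 HCT-116 p53-bla cells (4000/well) plated 5 h, dosed with compound (217-fold DMSO dilution) for 16 h at 37 C; CCF4-AM substrate 2 h at room temperature. Activity is the 460/530 nm emission ratio (405 nm excitation), fitted in gain-of-signal direction versus DMSO.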

[5] = TOX21_p53_BLA_p5_viability: Viability Assessment in the Tox21 HCT-116 p53 Agonism Beta-lactamase Assay, Phase 5 (AID 2283600)
Method in brief: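 HCT-116 p53 beta-lactamase reporter cells, 4000/well, were exposed to compound (pin transfer, 217-fold dilution) for 16 hours at 37C. Cellular ATP was read by CellTiter-Glo luminescence after 30 min at room temperature.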

[6] = biological target: Cellular tumor antigen p53 (Homo sapiens) (UniProt P04637); assay: TOX21_p53_BLA_p4_ratio: Tox21 HCT-116 p53 Agonism Beta-lactamase Assay, Ratio, Phase 4 (AID 2283601)
Method in brief: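 HCT-116 p53 beta-lactamase reporter cells (4000/well) preincubated 5 h, then compound (217-fold dilution of DMSO stock) for 16 h at 37C. CCF4-AM substrate added 2 h at room temperature; 460/530 nm emission ratio fitted upward versus DMSO.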

[7] = TOX21_p53_BLA_p4_viability: Viability Assessment in the Tox21 HCT-116 p53 Agonism Beta-lactamase Assay, Phase 4 (AID 2283597);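 also: hits lower the luminescence signal meaning cytotoxicity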
Method in brief: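 HCT-116 p53-bla cells, 4000/well, dosed after 5 h attachment and incubated 16 h at 37 °C, 5% CO2. Viability from CellTiter-Glo ATP luminescence after 30 min at room temperature, taken after the beta-lactamase read; loss of signal indicates cytotoxicity.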

[8] = TOX21_p53_BLA_p2_viability: Viability Assessment in the Tox21 HCT-116 p53 Agonism Beta-lactamase Assay, Phase 2 (AID 2283591);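 also: compound exposure lasted 16 h at 37 °C; actives lower the ATP signal meaning cytotoxicity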
Method in brief: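 HCT116 p53-bla cells, 4000/well, dosed after 5 h plating (217-fold dilution of DMSO stocks) and incubated 16 h at 37C. Viability taken as cellular ATP by CellTiter-Glo luminescence after 30 min RT; signal loss marks cytotoxicity.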

Measured: AC50

O=Nc1ccc(Nc2ccccc2)cc1
inactive: [2] | [5]
active: [1] 46 µM and 46.3 µM | [2] 67 µM | [3] 77.1 µM and 61.3 µM | [4] 77.5 µM and 46.3 µM | [6] 76.2 µM and 63 µM

CC(C)c1ccc(C(C)C)cc1
not listed: [8]
inactive: all other assays above

CC(C)Oc1ccccc1O
not listed: [2] | [8]
inactive: all other assays above

C=CC(C)(CCC=C(C)C)OC=O (stereo not drawn)
inactive: [1] | [3] | [6]

CC(=O)Nc1ccccc1O
inactive: [1] | [7] | [6]

CC(=O)O[C@]1(C(C)=O)CC[C@H]2[C@@H]3C[C@H](C)C4=CC(=O)CC[C@]4(C)[C@H]3CC[C@@]21C
not listed: [5] | [8]
inactive: all other assays above

C=C[C@@H](C)CCC=C(C)C
inactive: [4] | [5] | [6]

CC(C)=CCCC(C)=CCCC(C)=CCO
not listed: [2] | [3]
inactive: all other assays above

CCCCCCOC(=O)CC
inactive: [8] | [1] | [3] | [4]

CC1CC(OC(=O)c2ccccc2O)CC(C)(C)C1 (stereo not drawn)
not listed: [2]
inactive: all other assays above

CC(=O)Nc1ccc(CC(=O)O)cc1
not listed: [8]
inactive: all other assays above

CC(C)=CCO
inactive: [1] | [3] | [7] | [4]
